# From the supplement of paper PMC8728848
# This is one part of a sample in which the strongest signals are shown more often than they occur.
# Assays:
# Experiment in all cases: glycan array binding signal (z-score within array); higher = stronger binding
# Settings in all cases: glycan notation: IUPAC condensed, linker removed
# Fuc(a1-2)Gal(b1-4)Glc = target: Fuc(a1-2)Gal(b1-4)Glc
# In short: (§1)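 Glycan array data were curated from 3228 arrays in the Consortium for Functional Glycomics database and kept only where the protein sequence was available. Glycan names were converted to IUPAC-condensed notation, and columns mapping to the same glycan were averaged. The binding signal is a within-array Z-score, averaged across arrays of the same protein sequence at different concentrations or buffers and across linkers. Negative Z-scores can be read as non-binding.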
# [1] = target: Fuc(a1-2)Gal(b1-4)GlcNAc6S
# In short: as §1
# [2] = target: Fuc(a1-2)Gal6S(b1-4)GlcNAc
# In short: as §1
# [3] = target: Fuc(a1-2)[GalNAc(a1-3)]Gal(b1-4)GlcNAc(b1-2)Man(a1-3)[Fuc(a1-2)[GalNAc(a1-3)]Gal(b1-4)GlcNAc(b1-2)Man(a1-6)]Man(b1-4)GlcNAc(b1-4)GlcNAc
# In short: as §1
# [4] = target: Fuc(a1-3)[Gal(b1-4)]GlcNAc(b1-2)Man(a1-3)[Fuc(a1-3)[Gal(b1-4)]GlcNAc(b1-2)Man(a1-6)]Man(b1-4)GlcNAc(b1-4)GlcNAc
# In short: as §1
# [5] = target: Fuc(a1-3)[Gal(b1-4)]GlcNAc(b1-4)Gal(b1-4)[Fuc(a1-3)]GlcNAc
# In short: as §1
# [6] = target: Gal(a1-3)Gal(b1-3)[Fuc(a1-4)]GlcNAc(b1-2)Man(a1-3)[Gal(a1-3)Gal(b1-3)[Fuc(a1-4)]GlcNAc(b1-2)Man(a1-6)]Man(b1-4)GlcNAc(b1-4)GlcNAc
# In short: as §1
# [7] = target: Gal(a1-4)Gal(b1-4)GlcNAc(b1-2)Man(a1-3)[Gal(a1-4)Gal(b1-4)GlcNAc(b1-2)Man(a1-6)]Man(b1-4)GlcNAc(b1-4)GlcNAc
# In short: as §1
# Gal(b1-2)Gal = target: Gal(b1-2)Gal
# In short: as §1
# [8] = target: Gal(b1-3)[Fuc(a1-4)]GlcNAc(b1-2)Man(a1-3)[Gal(b1-3)[Fuc(a1-4)]GlcNAc(b1-2)Man(a1-6)]Man(b1-4)GlcNAc(b1-4)GlcNAc
# In short: as §1
# [9] = target: Gal(b1-3)[Neu5Ac(a2-6)]GalNAc
# In short: as §1
# [10] = target: Gal(b1-4)GlcNAc(b1-2)Man(a1-3)[Gal(b1-4)GlcNAc(b1-2)Man(a1-6)]Man(b1-4)GlcNAc(b1-4)[Fuc(a1-6)]GlcNAc
# In short: as §1
# [11] = target: Gal(b1-4)GlcNAc(b1-3)Gal(b1-3)GlcNAc
# In short: as §1
# [12] = target: Gal(b1-4)GlcNAc(b1-3)Gal(b1-4)Glc
# In short: as §1
# [13] = target: Gal(b1-4)GlcNAc(b1-6)Gal(b1-4)GlcNAc
# In short: as §1
# Gal3S(b1-4)Glc = target: Gal3S(b1-4)Glc
# In short: as §1
# [14] = target: Gal3S(b1-4)[Fuc(a1-3)]Glc6S
# In short: as §1
# [15] = target: GalNAc(b1-4)GlcNAc(b1-2)Man(a1-3)[GalNAc(b1-4)GlcNAc(b1-2)Man(a1-6)]Man(b1-4)GlcNAc(b1-4)GlcNAc
# In short: as §1
# [16] = target: GlcNAc(a1-4)Gal(b1-4)GlcNAc
# In short: as §1
# [17] = target: Kdn(a2-3)Gal(b1-4)[Fuc(a1-3)]GlcNAc
# In short: as §1
# [18] = target: Man(a1-2)Man(a1-6)[Man(a1-3)]Man(a1-6)[Man(a1-2)Man(a1-2)Man(a1-3)]Man
# In short: as §1
# [19] = target: Neu5Ac(a2-3)Gal(b1-3)GlcNAc(b1-3)Gal(b1-4)GlcNAc
# In short: as §1
# [20] = target: Neu5Ac(a2-3)Gal(b1-3)[Fuc(a1-4)]GlcNAc(b1-3)Gal(b1-4)[Fuc(a1-3)]GlcNAc
# In short: as §1
# [21] = target: Neu5Ac(a2-3)Gal(b1-4)GlcNAc(b1-3)Gal(b1-4)[Fuc(a1-3)]GlcNAc
# In short: as §1
# [22] = target: Neu5Ac(a2-3)Gal(b1-4)[Fuc(a1-3)]GlcNAc(b1-3)Gal(b1-4)GlcNAc
# In short: as §1
# [23] = target: Neu5Ac(a2-3)Gal(b1-4)[Fuc(a1-3)]GlcNAc(b1-3)GalNAc
# In short: as §1
# [24] = target: Neu5Ac(a2-3)Gal(b1-4)[Fuc(a1-3)]GlcNAc(b1-6)[Neu5Ac(a2-3)Gal(b1-3)]GalNAc
# In short: as §1
# [25] = target: Neu5Ac(a2-3)GalNAc(b1-4)GlcNAc
# In short: as §1
# [26] = target: Neu5Ac(a2-3)[GalNAc(b1-4)]Gal(b1-4)GlcNAc(b1-3)GalNAc
# In short: as §1
# [27] = target: Neu5Ac(a2-3)[Neu5Ac(a2-6)]GalNAc
# In short: as §1
# [28] = target: Gal(b1-4)GlcNAc(b1-3)[Gal(b1-4)GlcNAc(b1-6)]Gal(b1-4)GlcNAc
# In short: as §1
# Gal3S(b1-4)Glc6S = target: Gal3S(b1-4)Glc6S
# In short: as §1
# Gal6S(b1-3)GlcNAc6S = target: Gal6S(b1-3)GlcNAc6S
# In short: as §1
# Gal6S(b1-4)Glc6S = target: Gal6S(b1-4)Glc6S
# In short: as §1
# Gal6S(b1-4)GlcNAc = target: Gal6S(b1-4)GlcNAc
# In short: as §1
# Gal6S(b1-4)GlcNAc6S = target: Gal6S(b1-4)GlcNAc6S
# In short: as §1
# GalNAc(b1-6)GalNAc = target: GalNAc(b1-6)GalNAc
# In short: as §1
# [29] = target: GlcNAc(a1-4)Gal(b1-3)GlcNAc
# In short: as §1
# [30] = target: GlcNAc(b1-2)[GlcNAc(b1-6)]Man(a1-6)[GlcNAc(b1-2)Man(a1-3)]Man(b1-4)GlcNAc(b1-4)GlcNAc
# In short: as §1
# GlcNAc(b1-3)Fuc = target: GlcNAc(b1-3)Fuc
# In short: as §1
# [31] = target: GlcNAc(b1-3)Gal(b1-4)GlcNAc(b1-3)GalNAc
# In short: as §1
# [32] = target: GlcNAc(b1-3)Gal(b1-4)GlcNAc(b1-3)[GlcNAc(b1-3)Gal(b1-4)GlcNAc(b1-3)]GalNAc
# In short: as §1
# [33] = target: GlcNAc(b1-3)Gal(b1-4)GlcNAc(b1-6)[Gal(b1-3)]GalNAc
# In short: as §1
# GlcNAc(b1-4)GlcNAc = target: GlcNAc(b1-4)GlcNAc
# In short: as §1
# [34] = target: GlcNAc(b1-4)GlcNAc(b1-4)GlcNAc(b1-4)GlcNAc(b1-4)GlcNAc
# In short: as §1
# Kdn(a2-6)Gal(b1-4)GlcNAc = target: Kdn(a2-6)Gal(b1-4)GlcNAc
# In short: as §1
# Man(b1-4)GlcNAc = target: Man(b1-4)GlcNAc
# In short: as §1
# [35] = target: Neu5Ac(a2-3)Gal(b1-3)GlcNAc(b1-2)Man
# In short: as §1
# [36] = target: Neu5Ac(a2-3)Gal(b1-3)[Fuc(a1-4)]GlcNAc(b1-3)Gal(b1-3)[Fuc(a1-4)]GlcNAc
# In short: as §1
# [37] = target: Neu5Ac(a2-3)Gal(b1-3)[Neu5Ac(a2-6)]GalNAc
# In short: as §1
# [38] = target: Neu5Ac(a2-3)Gal(b1-4)GlcNAc
# In short: as §1
# [39] = target: Neu5Ac(a2-3)Gal(b1-4)GlcNAc(b1-3)Gal(b1-4)GlcNAc(b1-3)Gal(b1-4)GlcNAc(b1-2)Man(a1-3)[Neu5Ac(a2-3)Gal(b1-4)GlcNAc(b1-3)Gal(b1-4)GlcNAc(b1-3)Gal(b1-4)GlcNAc(b1-2)Man(a1-6)]GalNAc
# In short: as §1
# [40] = target: Neu5Ac(a2-3)Gal(b1-4)[Fuc(a1-3)]GlcNAc(b1-6)[Gal(b1-3)]GalNAc
# In short: as §1
# [41] = target: Neu5Ac(a2-3)[GalNAc(b1-4)]Gal(b1-4)Glc
# In short: as §1
# [42] = target: Neu5Ac(a2-6)GalNAc(b1-4)GlcNAc6S
# In short: as §1
# Neu5Gc(a2-6)GalNAc = target: Neu5Gc(a2-6)GalNAc
# In short: as §1
binder,measurement,setting,value
"PEB1 (Campylobacter jejuni), Q0P9X8 (protein) MVFRKSLLKLAVFALGACVAFSNANAAEGKLESIKSKGQLIVGVKNDVPHYALLDQATGEIKGFEVDVAKLLAKSILGDDKKIKLVAVNAKTRGPLLDNGSVDAVIATFTITPERKRIYNFSEPYYQDAIGLLVLKEKKYKSLADMKGANIGVAQAATTKKAIGEAAKKIGIDVKFSEFPDYPSIKAALDAKRVDAFSVDKSILLGYVDDKSEILPDSFEPQSYGIVTKKDDPAFAKYVDDFVKEHKNEIDALAKKWGL",glycan array binding signal (z-score),Fuc(a1-2)Gal(b1-4)Glc,-0.354
same,glycan array binding signal (z-score),[1],-0.084
same,glycan array binding signal (z-score),[2],0.768
same,glycan array binding signal (z-score),[3],1.37
same,glycan array binding signal (z-score),[4],-0.842
same,glycan array binding signal (z-score),[5],0.229
same,glycan array binding signal (z-score),[6],3.87
same,glycan array binding signal (z-score),[7],3.37
same,glycan array binding signal (z-score),Gal(b1-2)Gal,0.469
same,glycan array binding signal (z-score),[8],4.54
same,glycan array binding signal (z-score),[9],-0.718
same,glycan array binding signal (z-score),[10],0.818
same,glycan array binding signal (z-score),[11],0.014
same,glycan array binding signal (z-score),[12],-0.613
same,glycan array binding signal (z-score),[13],-1.39
same,glycan array binding signal (z-score),Gal3S(b1-4)Glc,-1.26
same,glycan array binding signal (z-score),[14],0.849
same,glycan array binding signal (z-score),[15],4.17
same,glycan array binding signal (z-score),[16],0.303
same,glycan array binding signal (z-score),[17],-0.113
same,glycan array binding signal (z-score),[18],-0.547
same,glycan array binding signal (z-score),[19],-0.813
same,glycan array binding signal (z-score),[20],0.311
same,glycan array binding signal (z-score),[21],-0.941
same,glycan array binding signal (z-score),[22],3.14
same,glycan array binding signal (z-score),[23],8.24
same,glycan array binding signal (z-score),[24],3.1
same,glycan array binding signal (z-score),[25],-0.108
same,glycan array binding signal (z-score),[26],-0.77
same,glycan array binding signal (z-score),[27],-0.361
Epa12 (Candida glabrata) (protein) MGSSHHHHHHSSGLVPRGSHMLEPDNSLQIFDSFLSNPSKYPLGCSPKITNPKKGLSMELYSYPYRKKGSHPCWDPAYLDPNFPRVGYKKNKLIARVDGVSGDINFNFHPKRQCTPIADYLPPNFNYNEPITTTNFTMLLYGYFKPKVTGLHTFDISADDLLFMNFGAGNAFDCCRRDSTADTFGNYVAWAIWGRRIVRNKLTVRLDKGIYYPLRLFFNNRDYYGQMRLTFKTEHGSERITDFSDYFFSVDDTSEGCPGLITYESECADVKSSTVLETDYITIQAEKE,glycan array binding signal (z-score),[28],-0.194
same,glycan array binding signal (z-score),Gal3S(b1-4)Glc6S,-0.255
same,glycan array binding signal (z-score),Gal6S(b1-3)GlcNAc6S,3.83
same,glycan array binding signal (z-score),Gal6S(b1-4)Glc6S,7.51
same,glycan array binding signal (z-score),Gal6S(b1-4)GlcNAc,1.98
same,glycan array binding signal (z-score),Gal6S(b1-4)GlcNAc6S,8.69
same,glycan array binding signal (z-score),GalNAc(b1-6)GalNAc,-0.347
same,glycan array binding signal (z-score),[29],-0.483
same,glycan array binding signal (z-score),[30],-0.332
same,glycan array binding signal (z-score),GlcNAc(b1-3)Fuc,-0.36
same,glycan array binding signal (z-score),[31],-0.307
same,glycan array binding signal (z-score),[32],-0.348
same,glycan array binding signal (z-score),[33],-0.32
same,glycan array binding signal (z-score),GlcNAc(b1-4)GlcNAc,-0.359
same,glycan array binding signal (z-score),[34],-0.032
same,glycan array binding signal (z-score),Kdn(a2-6)Gal(b1-4)GlcNAc,-0.005
same,glycan array binding signal (z-score),Man(b1-4)GlcNAc,-0.301
same,glycan array binding signal (z-score),[35],-0.336
same,glycan array binding signal (z-score),[36],-0.342
same,glycan array binding signal (z-score),[37],-0.335
same,glycan array binding signal (z-score),[38],-0.321
same,glycan array binding signal (z-score),[39],-0.239
same,glycan array binding signal (z-score),[22],-0.251
same,glycan array binding signal (z-score),[40],-0.245
same,glycan array binding signal (z-score),[41],-0.34
same,glycan array binding signal (z-score),[42],-0.36
same,glycan array binding signal (z-score),Neu5Gc(a2-6)GalNAc,-0.309
